The list is not random: actives were taken first. Their share in the collection is about 7.5%.
FLuc counter – firefly luciferase modulation, counter-screen for miR-21 project; P08659; purified FLuc, Km substrates, luminescence inhibition; Potency, µM (doses to about 57.5 µM), for inactives: at the highest dose activity change, negative = inhibition, hits mostly inhibitors; 360,000 compounds, 6.9% hits; AID 588342;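 note: plate controls were vehicle for no effect and reference inhibitor for full effect; nearly all actives have a fitted effect of over 55% in size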
Target sequence (P08659 whole entry, looked up): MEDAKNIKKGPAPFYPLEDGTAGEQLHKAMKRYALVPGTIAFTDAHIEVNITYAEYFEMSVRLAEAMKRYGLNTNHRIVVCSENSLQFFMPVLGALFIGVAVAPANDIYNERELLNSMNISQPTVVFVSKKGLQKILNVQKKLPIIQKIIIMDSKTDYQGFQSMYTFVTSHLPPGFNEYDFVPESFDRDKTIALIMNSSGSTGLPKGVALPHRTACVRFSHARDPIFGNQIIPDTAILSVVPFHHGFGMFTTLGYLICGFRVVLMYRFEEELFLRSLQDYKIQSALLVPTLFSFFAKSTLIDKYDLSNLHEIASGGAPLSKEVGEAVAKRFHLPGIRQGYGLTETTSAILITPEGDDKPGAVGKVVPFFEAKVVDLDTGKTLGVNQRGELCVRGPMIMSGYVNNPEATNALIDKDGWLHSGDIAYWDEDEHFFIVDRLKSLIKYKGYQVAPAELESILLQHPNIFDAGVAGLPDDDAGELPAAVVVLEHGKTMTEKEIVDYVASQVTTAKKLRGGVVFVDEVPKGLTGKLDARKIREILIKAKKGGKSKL
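Purified P. pyralis luciferase, 10 nM final, with Km-level 10 uM D-luciferin and 10 uM ATP in 50 mM Tris acetate pH 7.5, 10 mM Mg acetate, 0.01% Tween-20, 0.05% BSA; 6-point qHTS titration about 60 µM downward; luminescence read.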
NPC1 promoter act – activates the NPC1 promoter. Potency, µM (top dose mostly 9.22 µM), inactives show at the highest dose activation, usual class: activators. Huh7 NPC1 promoter luciferase reporter, 24 h. AID 485313. 320,000 compounds, 2.4% hits; note: % of control where 0% means no effect; nearly all actives have a fitted effect of over 60% in size
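NPC1 promoter–luciferase Huh7 cells; 24 h compound; luminescence.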
KinaseGlo FLuc – Kinase-Glo luciferase inhibition (counter-screen); Q27757; Kinase-Glo luciferase, ATP luminescence, 8 min; Potency, µM (doses to about 38.3 µM), without a hit: at the highest dose activity change, negative = inhibition, usual class: inhibitors; 200,000 compounds, 0.28% hits; AID 1379; note: % is set by controls: 0 for no effect and ±100 for the full control effect; nearly all actives have a fitted effect of over 60% in size
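Recombinant Kinase-Glo luciferase, 10 uM ATP (linear range), luciferin; imidazole pH 7.2 / KCl / MgCl2 / Tween / BSA buffer; 8 min RT; luminescence.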
Rab9 promoter act – Rab9 promoter activation. Huh7 Rab9 promoter-luciferase reporter, luminescence, 24 h. Potency, µM (highest dose often 9.22 µM), for the others: at the top dose activation, negative = inhibition, actives largely listed as activators. 320,000 compounds, 2.8% hits. AID 485297; note: % of control where 0% means no effect; nearly all actives have a fitted effect of over 60% in size
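Huh7 reporter line, Rab9 promoter upstream of luciferase. Compound exposure 24 h at 37 °C in reduced-serum medium with 10% FBS. Read-out: luminescence.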
ELG1 genotoxic – induces genotoxicity in HEK293T cells with luciferase-tagged ELG1; Potency, µM (highest dose often 46 µM), without a hit: top-dose activity change, positive = activation, hits mostly activators; 330,000 compounds, 1.3% hits; HEK293T ELG1-luciferase reporter, luminescence, 16 h; note: % of control where 0% means no effect; nearly all actives have a fitted effect of over 60% in size
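16 hr compound incubation (37 °C, 5% CO2) of HEK293T cells carrying luciferase-tagged ELG1; luciferase then measured by ONE-Glo luminescence after 30 min at RT.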
SMN2 splice up – SMN2 splice variant enhancement; HEK293 SMN2-luciferase splicing reporter, luminescence, 30-36 h; Potency, µM (series often up to 46.1 µM), without a hit: at the highest dose activity change, positive = activation, hits mostly activators; 210,000 compounds, 2.8% hits; note: % of control where 0% means no effect; nearly all actives have a fitted effect of over 55% in size
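HEK293 cells carry an SMN2 minigene-luciferase reporter in which exon 7 inclusion puts luciferase in frame. Cells were seeded at 2000 cells/well, attached for 10-12 hours, then exposed to compounds for 30-36 hours at 37C before ONE-Glo luminescence.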
Numbers without * were called inactive; ? = inconclusive; / = no result shown; [ ] = another dose, or the depositor's remark. Calls come from the whole dose curve; as a rule, active = well fitted curve in the direction sought with a large enough effect; inconclusive = small, poorly fitted or top-dose-only effect, or another doubt; inactive = no such curve, though single readings can be large; an effect the other way counts as inactive or inconclusive. Potency is the fitted concentration of half-maximal effect.

SMILES	FLuc counter	NPC1 promoter act	KinaseGlo FLuc	Rab9 promoter act	ELG1 genotoxic	SMN2 splice up
CCOc1ccccc1OCCCOc1ccc(C)cc1Br	11µM*	4%	-3%	19%	11%	2%
O=C(Nc1ccc(O)c(C(=O)O)c1)c1ccc2c(c1)C(=O)N(CC1CCCO1)C2=O (centres undefined)	9.5µM*	-5%	-1%	-1%	0%	-10%
COc1ccc(C(=O)N2CCC3(CCN(Cc4ccccc4)CC3)CC2)cc1	/	/	-3%	/	/	-9%
Cc1nn2c(-c3ccco3)ccnc2c1-c1ccc(Cl)cc1	5.4µM*	/	/	/	/	-13%
O=C(N/C=C/c1ccco1)NCc1ccccc1	-10%	-2%	1%	1%	0%	7%
O=C(CCn1c(=O)c2sccc2n(Cc2cccc(F)c2)c1=O)NCc1ccc2c(c1)OCO2	-1%	/	/	/	/	1%
CC(C)(C)c1nnc(NC(=O)c2ccc3c(c2)OCO3)s1	6.7µM*	2µM*	/	2.5µM*	?	/
O=C(CSc1nc2ncccc2[nH]1)NCc1ccco1	5%	3%	/	-2%	0%	/
COc1cccc(-c2nc(CCl)cs2)c1OC	17µM*	0%	6%	4%	11%	-11%
CCOc1ccc2nc(SCC)[nH]c2c1	19µM*	?	-6%	?	16%	4%
COc1cccc(NC(=O)c2cc(-c3ccc(C)o3)nc3ccccc23)c1	?	18%	/	22%	2%	/
CCOC(=O)N1CCN(C(=O)c2ccc3c(c2)sc2nc(-c4ccccc4)cn23)CC1	21µM*	3.5µM*	-6%	3.2µM*	1%	-32%
Oc1cccc(/C=N/Nc2ncnc3c2ncn3Cc2ccccc2)c1	13µM*	9%	0%	17%	16%	3%
CCCCOc1cccc(C(=O)Nc2ccc(NC(=O)c3cccs3)cc2)c1	-2%	-8%	/	-5%	18%	/
COC(=O)c1cc(S(=O)(=O)NCCN2CCN(c3ccccc3F)CC2)c[nH]1	-3%	-1%	/	0%	0%[9.26 µM]	/
Cc1oc(-c2cccs2)nc1CNC[C@H]1O[C@@H](n2cnc3c(N)ncnc32)[C@H](O)[C@@H]1O	/	/	/	/	4%	/
O=C(Cc1ccc(-c2ccccc2)cc1)Nc1ccccc1	-1%	3%	/	16%	?	/
COc1cccc(-c2nn(-c3ccc(C)cc3)cc2C(=O)N2CCc3cc(OC)c(OC)cc3C2)c1	5.4µM*	-3%	/	1%	-22%	/
O=C(Nc1ccc(Cl)cc1Cl)C1=Cc2ccccc2OC1	1.9µM*	1.4µM*	-4%	1µM*	2.1µM*	?
CCOc1cc(/C=N/Nc2nc(N3CCCC3)nc(N3CCCC3)n2)ccc1O	-15%	-5%	-3%	1%	-2%	-9%
Cc1ccc(NC(=O)NCc2ccc3[nH]c(C)cc3c2)cc1	?	14%	-2%	13%	4%	22µM*
O=C(O)c1cccc(NC(=O)c2ccc(Cl)c(S(=O)(=O)N3CCCCCC3)c2)c1	0.11µM*	0.32µM*	0%	0.35µM*	2.3µM*	8.9µM*
O=C(NCC1CCN(Cc2cccc(F)c2)CC1)c1cc2ccc3cccnc3c2[nH]1	4%	/	/	/	/	/
COc1cccc(Nc2nc(-c3sc(NC(=O)c4ccccc4)nc3C)cs2)c1	19µM*	0%	-5%	-1%	-7%	-59%
Cc1ccc(SCc2cc(=O)[nH]c(SCC(=O)Nc3cc(Cl)ccc3Cl)n2)cc1	27µM*	-2%	1%	-5%	-1%	-8%
COc1ccccc1NC(=S)NNC(=O)c1ccc(Cl)cc1Cl	11µM*	12%	1%	28%	4%	16µM*
Cn1c(=N)n(CC(=O)O)c2ccccc21	0%	-3%	-2%	-2%	0%	18%
CC(C)(C)OC(=O)N1CCC[C@H]1C(=O)Nc1ccc(S(=O)(=O)C(F)F)cc1	7%	0%	/	0%	-5%	/
CCOc1ccc(N2CC(NC(=O)c3ccc(S(=O)(=O)N4CCOCC4)cc3)CC2=O)cc1 (centres undefined)	2%	/	/	/	/	/
